# Data taken from PubChem BioAssay.
# “And” between values parts separate entries of the source, which are not always exact repeats. Equal entries are not always repeated. The source holds several records for some structures; these can differ, active in one and inactive in another. The source made the active and inactive calls.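 How the source made its calls, unless noted: active means compounds whose cell count with miR-34 switched on is under 0.7 times the count with it off; inactive means the rest.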
# Key:
# [1] = stimulators of nuclear beta-catenin in C2C12, primary screen, imaging, WNT3A-conditioned medium, mouse C2C12, NPC library (AID 1117326; in the data active means nuclear beta-catenin stimulation mostly above about 4.2%, no sharp cut-off; inactive means mostly below about 10%); settings: stronger effect = higher value
# [2] = stimulators of insulin release from INS-1E, primary screen, cell-based, 5 mM glucose, NPC library (AID 1117329;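 active means compound raises insulin release from rat beta cells at 5 mM glucose, no numeric limit stated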); settings: rat INS-1E insulin secretion, at 10 µM, stronger effect = higher value
# [3] = growth inhibition of GSK3B-pretreated HCT116 cells – cell-based, CellTiter-Glo, 0.2 to 20 µM (AID 1117336;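 active means compounds lowering colon cancer cell viability after pretreatment blocking the GSK3B kinase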); settings: HCT116 viability after GSK3B inhibitor, at 20 µM, stronger effect = higher value
# [4] = inhibition of endothelial tube formation, primary screen, imaging, VEGF stimulated, CD31 staining, tube area, NPC library (AID 1117340;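 active means compound that reduces growth-factor-driven endothelial tube area in a mixed cell culture, no cutoff stated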); settings: VEGF-stimulated ADSC/ECFC co-culture, at 10 µM, stronger effect = higher value
# [5] = glucagon-like peptide 1 release enhancers, primary assay, NCI-H716 cell line, NPC library (AID 1117341;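 active means compound raises GLP1 secretion from the human gut endocrine cells, with no numeric limit stated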); settings: NCI-H716 cells, at 10 µM, stronger effect = higher value
# [6] = HCT116 colon cancer cell growth inhibition, primary screen, CellTiter-Glo luminescence, NPC library (AID 1117342;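 active means compounds that lower survival of HCT116 colon cancer cells in the luminescence readout, no numeric limit stated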); settings: at 20 µM (top of the series)
# [7] = CellTiter-Glo luminescent readout of SW480 viability loss, NPC library primary (AID 1117343;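 active means compounds that lower viability of the colon cancer cells in the luminescence readout, with no numeric limit stated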); settings: CellTiter-Glo luminescence; at 20 µM (top of the series) unless noted
# [8] = decreased DLD-1 cellular survival, CellTiter-Glo luminescent readout, NPC compound collection, primary HTS (AID 1117346;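 active means compounds that lower survival of DLD-1 colon cancer cells in the luminescence readout, no cutoff given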); settings: DLD-1 viability, CellTiter-Glo luminescence; at 20 µM (top of the series)
# [9] = differential killing of epithelial or mesenchymal cells, primary screen, imaging, PC-3E GFP, TEM4-18 mCherry, co-culture (AID 1345086;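 active means compounds killing one labelled cell type while sparing the other, by normalised counts and ratio limits, not self-fluorescent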;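 on all read-outs here: cells exposed to compound for 72 h before imaging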;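 on red/green cell ratio (normalised): normalised mesenchymal count divided by normalised epithelial count so high means epithelial killing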); settings: imaging cell counts, at 1 µM; for red/green cell ratio (normalised): actives lie on both sides, counts scaled to control wells, 1 = unselective
# [10] = sensitizers of A549 cells to miR-34 induction, primary screen, imaging, A549 dox-inducible miR-34, nuclei and caspase counts (AID 1347080); settings: A549 miR-34 inducible, Hoechst nuclei count, 48 h
# [11] = survival rescue of mitochondrial mutant cells in low glucose, primary screen, MELAS cybrids, Rieske KO mouse fibroblasts, CellTiter-Glo (AID 1508586;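 active means mean z-score across replicates of 1.96 or higher in either the MELAS or the Rieske mutant cell line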;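 further: z relative to plate mean and SD of compound and empty wells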)
# [12] = target: NAD(+) hydrolase SARM1 (Homo sapiens) (UniProt Q6SZW1); experiment: SARM1 TIR NADase inhibitors, cell lysate, NAD-Glo luminescence (AID 1508614;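 active means compound whose remaining NAD level is above about 45 nM, limit read from the data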); settings: SAM-TIR HEK293T lysate NADase, at 1 µM, stronger effect = higher value
# [13] = hESC survival regulators, cell-based (AID 493140; call rule not given here;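 further: cells exposed to compounds for four days before counting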); settings: human embryonic stem cell survival screen; stronger effect = higher value
# [14] = liver-stage malaria parasite growth inhibition, primary screen, cell-based, HepG2, luciferase luminescence, HepG2 viability (AID 624349; in the data active means parasite load remaining mostly below about 12%, no sharp cut-off; inactive means mostly above about 10%;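 further: 100% = mean of DMSO negative control wells on the same plate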); settings: P. berghei liver stage in HepG2, luciferase luminescence, concentration not given here; parasite load remaining: stronger effect = lower value; viability: measured here: HepG2 viability without parasites
# [15] = measured here: epithelial PC-3E GFP cell survival
# [16] = measured here: mesenchymal TEM4-18 mCherry cell survival
# [17] = stronger effect = lower value, cell number ratio, induced over uninduced
# [18] = measured here: relative caspase fold change +Dox/-Dox
# [19] = measured here: total cells with miR-34 induction, stronger effect = lower value
# [20] = measured here: total cells without miR-34 induction
# [21] = MELAS cybrid survival, CellTiter-Glo 48 h, stronger effect = higher value
# [22] = Rieske KO mouse fibroblast survival, CellTiter-Glo 72 h
# NAD(+) hydrolase SARM1 (Homo sapiens), sequence (Q6SZW1 whole entry, looked up): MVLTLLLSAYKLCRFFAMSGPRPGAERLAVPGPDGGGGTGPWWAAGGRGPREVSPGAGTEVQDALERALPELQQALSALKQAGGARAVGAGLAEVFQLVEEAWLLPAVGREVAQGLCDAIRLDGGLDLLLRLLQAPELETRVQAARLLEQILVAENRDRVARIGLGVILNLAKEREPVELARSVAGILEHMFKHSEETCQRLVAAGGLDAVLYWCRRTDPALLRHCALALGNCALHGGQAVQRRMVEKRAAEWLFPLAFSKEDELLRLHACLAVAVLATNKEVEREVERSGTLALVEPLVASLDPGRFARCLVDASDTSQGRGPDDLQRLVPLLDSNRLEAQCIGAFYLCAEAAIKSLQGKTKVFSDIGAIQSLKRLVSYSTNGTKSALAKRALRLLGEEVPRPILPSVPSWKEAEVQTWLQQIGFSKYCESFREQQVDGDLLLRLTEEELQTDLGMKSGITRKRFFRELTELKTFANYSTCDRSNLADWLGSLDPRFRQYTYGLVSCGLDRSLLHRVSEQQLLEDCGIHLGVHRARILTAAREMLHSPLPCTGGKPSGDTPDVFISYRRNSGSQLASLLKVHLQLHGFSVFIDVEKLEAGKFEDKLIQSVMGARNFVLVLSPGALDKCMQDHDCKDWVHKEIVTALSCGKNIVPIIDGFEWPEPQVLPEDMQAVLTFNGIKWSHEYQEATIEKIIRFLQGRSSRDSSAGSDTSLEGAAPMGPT
smiles,measurement,setting,value
CN1C(CCl)Nc2cc(Cl)c(S(N)(=O)=O)cc2S1(=O)=O (stereo not drawn),nuclear beta-catenin stimulation,[1]; at 10 µM,-0.9% (inactive)
same,nuclear beta-catenin stimulation,"[1]; stimulation, at 2 µM",1.3%
same,insulin secretion stimulation,[2],2.3% (inactive)
same,viability decrease,[3],0.4% (inactive)
same,tube area decrease,[4],3.9% (inactive)
same,GLP1 secretion stimulation,[5],-2.1% (inactive)
same,inhibition of viability,[6],-10.4% (inactive)
same,viability decrease (inhibition),[7],-2.9% (inactive)
same,viability decrease (inhibition),[8],-20.7% (inactive)
same,red/green cell ratio (normalised),[9],0.93 (inactive)
same,normalised cell number,[9]; [15],1.23
same,normalised cell number,[9]; [16],1.15
same,fold change,[10]; [17],0.914 (inactive) and 0.898 (inactive)
same,fold change,[10]; [18],1.08 and 0.519
same,cell count,[10]; [19],8680 and 8370
same,cell count,[10]; [20],9500 and 9310
same,z-score,[11]; [21],-0.258 (inactive)
same,z-score,[11]; [22],-0.124
same,remaining NAD,[12],10 nM (inactive)
CC1CC(OC(=O)c2ccccc2O)CC(C)(C)C1 (stereo not drawn),survival,[13],6 (inactive)
same,parasite load remaining,[14],86.4% (inactive) and 63% (inactive)
same,viability,[14],75.8% and 101%
same,nuclear beta-catenin stimulation,[1]; at 10 µM,1.8% (inactive)
same,nuclear beta-catenin stimulation,"[1]; stimulation, at 2 µM",-0.1%
same,insulin secretion stimulation,[2],0% (inactive)
same,viability decrease,[3],-63.6% (inactive)
same,tube area decrease,[4],4.9% (inactive)
same,GLP1 secretion stimulation,[5],-7.6% (inactive)
same,inhibition of viability,[6],9.33% (inactive)
same,viability decrease (inhibition),[7],6% (inactive)
same,viability decrease (inhibition),[8],-0.4% (inactive)
same,red/green cell ratio (normalised),[9],1.12 (inactive)
same,normalised cell number,[9]; [15],1.37
same,normalised cell number,[9]; [16],1.53
same,fold change,[10]; [17],0.96 (inactive) and 0.853 (inactive)
same,fold change,[10]; [18],0.489 and 3.24
same,cell count,[10]; [19],9060 and 10300
same,cell count,[10]; [20],9440 and 12000
same,z-score,[11]; [21],-0.66 (inactive)
same,z-score,[11]; [22],-0.623
same,remaining NAD,[12],10 nM (inactive)
CC(C(=O)O)c1ccc2c(c1)Cc1cccnc1O2 (stereo not drawn),parasite load remaining,[14],27% (inactive)
same,viability,[14],105%
same,nuclear beta-catenin stimulation,[1]; at 10 µM,0.4% (inactive)
same,nuclear beta-catenin stimulation,"[1]; stimulation, at 2 µM",-0.1%
same,insulin secretion stimulation,[2],4.3% (inactive)
same,viability decrease,[3],-8.3% (inactive)
same,tube area decrease,[4],-14.8% (inactive)
same,GLP1 secretion stimulation,[5],-2.7% (inactive)
same,inhibition of viability,[6],-12% (inactive)
same,viability decrease (inhibition),[7],18.6% (inactive)
same,viability decrease (inhibition),[8],9.3% (inactive)
same,red/green cell ratio (normalised),[9],0.99 (inactive)
same,normalised cell number,[9]; [15],0.91
same,normalised cell number,[9]; [16],0.9
same,fold change,[10]; [17],1 (inactive) and 0.866 (inactive)
same,fold change,[10]; [18],0.334 and 1.75
same,cell count,[10]; [19],3140 and 9560
same,cell count,[10]; [20],3140 and 11000
same,z-score,[11]; [21],-0.199 (inactive) and 0.41 (inactive) and -0.18 (inactive)
same,z-score,[11]; [22],0.0831 and 0.15 and -0.741
same,remaining NAD,[12],10 nM (inactive)
CN1C(=O)OC(C)(C)C1=O,survival,[13],8.08 (inactive)
same,parasite load remaining,[14],83.9% (inactive) and 86.8% (inactive) and 50.6% (inactive)
same,viability,[14],107% and 78.1% and 129%
same,nuclear beta-catenin stimulation,[1]; at 10 µM,1.4% (inactive)
same,nuclear beta-catenin stimulation,"[1]; stimulation, at 2 µM",-0.1%
same,insulin secretion stimulation,[2],1% (inactive)
same,viability decrease,[3],31.5% (inactive)
same,tube area decrease,[4],13.2% (inactive)
same,GLP1 secretion stimulation,[5],-0.3% (inactive)
same,inhibition of viability,[6],28% (inactive)
same,viability decrease (inhibition),[7],54.4% (active)
same,viability decrease (inhibition),[8],87.4% (active)
same,red/green cell ratio (normalised),[9],0.94 (inactive)
same,normalised cell number,[9]; [15],0.96
same,normalised cell number,[9]; [16],0.9
same,fold change,[10]; [17],0.862 (inactive) and 0.885 (inactive)
same,fold change,[10]; [18],1.14 and 3.65
same,cell count,[10]; [19],9130 and 11500
same,cell count,[10]; [20],10600 and 13000
same,z-score,[11]; [21],0.482 (inactive)
same,z-score,[11]; [22],-0.121
same,remaining NAD,[12],10 nM (inactive)
OC1(c2ccc(Cl)c(C(F)(F)F)c2)CCN(CCCC(c2ccc(F)cc2)c2ccc(F)cc2)CC1,nuclear beta-catenin stimulation,[1]; at 10 µM,-2.1% (inactive)
same,nuclear beta-catenin stimulation,"[1]; stimulation, at 2 µM",27.1%
same,insulin secretion stimulation,[2],0.05% (inactive)
same,viability decrease,[3],117% (active)
same,tube area decrease,[4],112% (active)
same,GLP1 secretion stimulation,[5],51.4% (active)
same,inhibition of viability,[6],124% (active)
same,viability decrease (inhibition),[7],158% (active)
same,viability decrease (inhibition),[8],101% (active)
same,red/green cell ratio (normalised),[9],0.98 (inactive)
same,normalised cell number,[9]; [15],0.98
same,normalised cell number,[9]; [16],0.96
same,fold change,[10]; [17],0.677 (active) and 0.99 (inactive)
same,fold change,[10]; [18],1.19 and 0.678
same,cell count,[10]; [19],3030 and 2930
same,cell count,[10]; [20],4480 and 2970
same,z-score,[11]; [21],-0.344 (inactive)
same,z-score,[11]; [22],-0.197
same,remaining NAD,[12],10 nM (inactive)
